# Source: PubChem BioAssay AID602393 (Broad Institute, 2012)
# The whole screen tested about 350,000 compounds, of which about 7,000 (2%) were called active. No stated cut-off is given here; in the data, active means activation above about 40%; inconclusive means no clear call, values can overlap the other calls; inactive means below that. The full list was thinned out, with actives kept by preference.
# Assay: Bmi1 luciferase reporter increase in mESCs, primary screen, esBAF inhibitor project, mouse ES cells, Bmi1 luciferase knock-in, single point (AID 602393);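 further: 0% = median of the plate's neutral control wells and 100% = double that signal; a rise in the Bmi1 reporter signal indicates esBAF inhibition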
# Settings: 24 h, at 12.5 µM, hits give high values, 100% = twice the neutral-well signal
row,SMILES,reporter increase
1,Cc1cc(C(=O)Nc2nnc(C3CC3)s2)c(C)s1,62.3% (active)
2,NS(=O)(=O)c1ccc(Nc2nc(-c3ccccc3)cs2)cc1,47.4% (active)
3,CCn1nnc(NC(=O)c2c(OC)cccc2OC)n1,1.33% (inactive)
4,O=C(NCCOc1ccccc1)c1ccccc1F,-7.45% (inactive)
5,O=S(=O)(c1cccs1)N1CCc2ccccc2C1,-5.9% (inactive)
6,Cc1ccc(S(=O)(=O)N2C[C@H](O)COC[C@@H]3O[C@H](CC(=O)N[C@H]4CCN(Cc5ccccc5)C4)CC[C@H]32)cc1,-2.58% (inactive)
7,Cc1ccc(C)c(N2CCN(C(=O)CCc3nc(-c4cccc(C(F)(F)F)c4)no3)CC2)c1,61.9% (active)
8,Cc1c(C(=O)NCCN2CCOCC2)sc2nc(-c3ccc(F)cc3)cn12,2.29% (inactive)
9,COc1ccc(/C=N/Nc2nc3ccccc3c(=O)[nH]2)cc1,45.1% (active)
10,COc1ccc(Nc2cc(Sc3ccc(OC)cc3)ncn2)cc1,13.3% (inactive)
11,CCOc1ccc2[nH]c(=S)sc2c1,27.8% (inactive)
12,C[C@@H]1CCCCO[C@H](CN(C)Cc2ccc3c(c2)OCO3)[C@@H](C)CN([C@H](C)CO)C(=O)c2cc(N(C)C)ccc2O1,0.519% (inactive)
13,CCOC(=O)c1cc2ccccc2n1CC(=O)c1ccccc1,2.35% (inactive)
14,C[C@@H]1CN([C@H](C)CO)C(=O)CCCn2cc(nn2)CO[C@@H]1CN(C)Cc1ccc2cccnc2c1,-4.13% (inactive)
15,COc1ccc(-c2ccc([C@@H]3[C@@H](C#N)N(C(=O)C4CCCCC4)[C@H]3CO)cc2)cc1,9.6% (inactive)
16,COC(=O)COc1cccc2c(=O)n(CC(=O)NCCc3ccc(OC)c(OC)c3)ccc12,8.15% (inactive)
17,Cc1cccc(NC(=O)COc2ccccc2C)n1,44.4% (active)
18,CN(c1ccc(O)cc1)c1nc(-c2cccnc2)cs1,33.5% (inactive)
19,COc1ccc(NC(=O)N(C)C[C@@H]2Oc3ccc(NC(=O)Cn4cnnn4)cc3C(=O)N([C@H](C)CO)C[C@@H]2C)cc1,1.18% (inactive)
20,Cn1c(NN)nc2sc3c(c2c1=O)CCC3,-3.52% (inactive)
21,CCOC(=O)c1c(C)nc2c(c1C)c(=O)oc1ccccc12,43.1% (active)

row,SMILES,reporter increase
1,CCN(CC(=O)NCCc1ccccc1)S(=O)(=O)c1ccc(C)cc1,-2.78% (inactive)
2,O=C(NCC[C@H]1CC[C@H](NS(=O)(=O)c2ccccc2)[C@H](CO)O1)c1cc(Cl)cc(Cl)c1,1.99% (inactive)
3,Cc1cc(C)c(C)c(S(=O)(=O)N2CCN(C(=O)c3ccc4c(=O)n5c(nc4c3)CCC5)CC2)c1C,-1.07% (inactive)
4,COc1ccc(S(=O)(=O)N(C)C)cc1NC(=O)CSc1ncccn1,-0.957% (inactive)
5,Cc1ccccc1-c1ccc([C@@H]2[C@H](CO)N3CCCCN(S(=O)(=O)c4ccc(F)cc4)C[C@@H]23)cc1,-4.12% (inactive)
6,Cn1cnc(S(=O)(=O)N2C[C@H](O)COC[C@@H]3O[C@H](CC(=O)NC4Cc5ccccc5C4)CC[C@H]32)c1,1.23% (inactive)
7,CC(C)Cc1cc(C(=O)Nc2cc(Br)ccc2O)no1,30.6% (inactive)
8,Cc1cc(C(=O)NCCc2ccc(Cl)cc2)n(-c2ccccc2)n1,-4.28% (inactive)
9,O=C(c1ccco1)N1CCN(C(=S)Nc2cc(F)cc(F)c2)CC1,7.97% (inactive)
10,O=C(COC(=O)C1CCCO1)Nc1nc(-c2ccc(F)cc2)cs1 (configuration not stated),49.2% (active)
11,COc1ccccc1-c1cc2nc(NCc3cccc(Cl)c3)ccn2n1,-5.22% (inactive)
12,CCN(CC)S(=O)(=O)c1ccc2nc(CSc3nnnn3-c3ccc(O)cc3)[nH]c2c1,1.1% (inactive)
13,C[C@@H]1CN([C@H](C)CO)C(=O)c2cc(-c3ccncc3)cnc2O[C@@H]1CN(C)C(=O)Cc1cccnc1,-2.67% (inactive)
14,O=C(NC1CCC1)[C@H]1[C@H](CO)[C@H]2Cn3c(ccc(-c4ccccc4)c3=O)[C@@H]1N2Cc1cocn1,12.8% (inactive)
15,C/C=C/c1ccc([C@H]2[C@@H](C#N)N(C(=O)CN3CCOCC3)[C@@H]2CO)cc1,-3.67% (inactive)
16,Cc1ccc(CN(C)C[C@H]2OCc3cn(nn3)CCCC(=O)N([C@@H](C)CO)C[C@H]2C)cc1,3.63% (inactive)
17,CN1C(=O)c2cc(NC(=O)Nc3ccccc3Cl)ccc2OC[C@H]2O[C@@H](CC(=O)O)CC[C@H]21,3.49% (inactive)
18,COc1ccc(/C(N)=N/OC(=O)CCCc2ccccc2)cc1,22.2% (inactive)
19,O=C(c1cccnc1)N1C[C@H]2[C@@H](c3ccccc31)[C@H](CO)N2C(=O)C1CCCCC1,-4.74% (inactive)
20,CSc1ccccc1NC(=O)c1cc(C2CC2)on1,53.9% (active)
21,O=C(CCSc1ccccc1)N1CCN(c2ccccc2F)CC1,65.1% (active)

row,SMILES,reporter increase
1,C[C@H](CO)N1C[C@H](C)[C@H](CN(C)C(=O)Nc2ccc(C(F)(F)F)cc2)Oc2ccc(NS(=O)(=O)c3ccccc3)cc2CC1=O,-4.41% (inactive)
2,CCC(=O)Nc1ccc2c(c1)OC[C@H](C)N(Cc1ccccc1OC)C[C@@H](C)[C@@H](OC)CN(C)C2=O,4.11% (inactive)
3,CCCCc1nc2cc(C(=O)NCCc3cnn(C)c3)ccc2o1,31.5% (inactive)
4,O=C(C[C@@H]1CC[C@H](NC(=O)C2CC2)[C@@H](CO)O1)NCc1ccncc1,-3.99% (inactive)
5,O=C(C[C@H]1CC[C@@H](NC(=O)Cc2cccnc2)[C@H](CO)O1)Nc1ccc(-c2ccccc2)cc1,-2.77% (inactive)
6,COc1ccc(NC(=O)Nc2ccc3c(c2)C(=O)N([C@H](C)CO)C[C@H](C)[C@@H](CN(C)Cc2ccccc2)OCCCC[C@H](C)O3)cc1,3.05% (inactive)
7,CO[C@H]1CN(C)C(=O)c2ccc(NC(=O)Nc3ccc4c(c3)OCO4)cc2OC[C@H](C)NC[C@H]1C,37% (inactive)
8,COc1ccc(/C=C2/C(=O)N(c3ccccc3)N=C2C)c(OC)c1,-1.3% (inactive)
9,COc1ccc(C(=O)NC(=S)NNC(=O)CCc2ccccc2)cc1,50.7% (active)
10,COC(=O)c1ccc(CNC(=O)c2ccc(S(=O)(=O)N3CCCCCC3)cc2)cc1,1.32% (inactive)
11,COc1ccc(NC(=O)Nc2ccc3c(c2)C(=O)N([C@H](C)CO)C[C@H](C)[C@@H](CN(C)C(=O)Nc2ccc(OC)cc2)OCCCC[C@H](C)O3)cc1,3.33% (inactive)
12,CCS(=O)(=O)N1[C@H](C#N)[C@H](c2ccc(-c3cccc(F)c3)cc2)[C@@H]1CO,2.95% (inactive)
13,CC1(C(=O)Nc2cccc(Oc3ccccc3)c2)CCN1Cc1ccccc1Cl (configuration not stated),-0.493% (inactive)
14,FC(F)(F)c1ccnc(Oc2ccc(C3=NCCS3)cc2)c1,45.6% (active)
15,COc1cccc(-c2cnc3c(c2)C(=O)N([C@@H](C)CO)C[C@@H](C)[C@H](CN(C)C(=O)CN(C)C)O3)c1,4.59% (inactive)
16,CCOC(=O)c1cn(CC(=O)Nc2ccc(C(C)C)cc2)nn1,-4.55% (inactive)
17,C[C@H]1CN([C@@H](C)CO)S(=O)(=O)c2ccc(-c3ccccc3)cc2O[C@H]1CN(C)C(=O)CC1CC1,-0.183% (inactive)
18,O=C(NCCC1=CCCCC1)c1ccc(-n2cncn2)cc1,42.2% (active)
19,CC(C)NC(=O)Nc1ccc2c(c1)C(=O)N([C@@H](C)CO)C[C@@H](C)[C@@H](CN(C)S(=O)(=O)c1ccc(F)cc1)OCCCC[C@H](C)O2,-2.87% (inactive)
20,CN(C)S(=O)(=O)c1ccc2oc(SCC(=O)Nc3ccccc3F)nc2c1,56% (active)
21,CCC(=O)Nc1ccc2c(c1)C(=O)N(C)[C@@H]1CC[C@@H](CC(=O)Nc3cccc(OC)c3)O[C@@H]1CO2,-2.81% (inactive)

row,SMILES,reporter increase
1,CCc1ccc(NC(=O)Nc2ccncc2)cc1,19.8% (inactive)
2,O=C(NCCCN1CCCCCC1)c1ccc(N2CCCC2=O)cc1,-4.86% (inactive)
3,C[C@@H]1CN([C@@H](C)CO)C(=O)c2cccc(N(C)C)c2O[C@@H]1CN(C)S(=O)(=O)c1ccccc1,0.064% (inactive)
4,O=C(Nc1ccon1)c1nc[nH]c1C(=O)NCc1ccccc1,-6.72% (inactive)
5,C[C@H]1CN([C@@H](C)CO)C(=O)Cc2cc(NC(=O)Nc3cccc4ccccc34)ccc2O[C@@H]1CN(C)C,-2.18% (inactive)
6,CC(C)CC#Cc1cnc2c(c1)C(=O)N([C@H](C)CO)C[C@H](C)[C@@H](CN(C)Cc1ccccc1C(=O)O)O2,-5.98% (inactive)
7,C[C@@H]1CCCCO[C@@H](CN(C)S(=O)(=O)c2ccc(F)cc2)[C@@H](C)CN([C@@H](C)CO)C(=O)c2cc(NC(=O)Nc3ccc(F)cc3)ccc2O1,3.89% (inactive)
8,Cc1cc(Cl)nc(NC(=O)Nc2cccc(Cl)c2)n1,74.9% (active)
9,Cc1ccc(-c2csc(N(Cc3ccco3)C(=O)c3cccs3)n2)cc1,2.94% (inactive)
10,COCc1cccc(-c2csc(C(O)c3ccc(F)cc3)n2)c1 (configuration not stated),49.8% (active)
11,COc1ccc(CNc2ncnc3ccccc23)cc1,-11.7% (inactive)
12,CO[C@H]1CN(C)C(=O)c2cc(NC(=O)Nc3c(C)noc3C)ccc2OC[C@@H](C)N(CCC(F)(F)F)C[C@H]1C,-21.9% (inactive)
13,C[C@H](CO)N1C[C@H](C)[C@H](CN(C)C(=O)c2cnccn2)Oc2cc(C3=CCCC3)ccc2S1(=O)=O,4.52% (inactive)
14,CC(C)CC#Cc1cnc2c(c1)C(=O)N([C@@H](C)CO)C[C@@H](C)[C@@H](CN(C)S(=O)(=O)c1cccs1)O2,-1.12% (inactive)
15,Cc1ccc(NC(=O)c2ccc(Cl)nc2)cc1S(=O)(=O)N1CCOCC1,0.751% (inactive)
16,C[C@@H]1CCCCO[C@H](CN(C)S(=O)(=O)c2cccs2)[C@H](C)CN([C@@H](C)CO)C(=O)c2cc(NC(=O)Nc3ccc4c(c3)OCO4)ccc2O1,3.42% (inactive)
17,COc1ccc(/C=C/C(=O)c2c(O)cc(OC)cc2OC)cc1,46.9% (active)
18,C[C@H]1CCCCO[C@H](CN(C)C(=O)NC2CCCCC2)[C@@H](C)CN([C@@H](C)CO)C(=O)c2cc(NC(=O)Nc3ccc4c(c3)OCO4)ccc2O1,44.8% (active)
19,C[C@@H]1CN([C@@H](C)CO)C(=O)CCCn2cc(nn2)CO[C@@H]1CN(C)C(=O)c1ccncc1,-3.8% (inactive)
